EBNA-1 inh: blocks EBNA-1 binding to DNA | EBNA-1 DNA binding, fluorescence polarization | inhibition, % at 14.8 µM | 300,000 tested, 0.34% active | AID 1950; in the data active means inhibition above about 28%
aDG glyco up: alpha-DG glycosylation activation. activation, % at 10 µM. 360,000 tested, 0.22% active. Pro5-aDG cells, alpha-DG glycosylation AlphaScreen (IIH6); 0% Pro5, 100% B10-LARGE cell signal. AID 624168;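 active means activation of at least 8% versus controls, or a plate z-score of at least 8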;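 further: Pro5 are CHO cells carrying HIG-tagged alpha-DG that lacks glycosylation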
p47phox inh: p47phox (human) inhibition; P14598; p47phox/p22phox peptide binding, fluorescence polarization, 2 h; inhibition, % at 24.7 µM; 220,000 tested, 0.53% active; AID 1274;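 active means inhibition above about 30%, limit read from the data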
PG9 Ab binder: PG9 antibody binding by small molecule. AID 624416. inhibition, % at 6.7 µM. TR-FRET gp120-PG9 antibody binding. 360,000 tested, 0.43% active; in the data active means inhibition above about 8.5%
NR1D1 modulator: modulators of human Rev-erb alpha DNA binding; Rev-erbα–FITC-DNA binding, fluorescence polarization, 90 min; activity, % at 10 µM; 370,000 tested, 0.79% active;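 active means activity above about 14%, limit read from the data; passing the limit was not always enough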
ZTA counter: counter-screen for EBNA-1 inhibitors: inhibitors of Epstein-Barr virus ZTA. ZTA-DNA binding, fluorescence polarization. P03206. 320,000 tested, 0.15% active. inhibition, % at 11 µM; in the data active means inhibition above about 33%
Target sequence (P03206 whole entry, looked up): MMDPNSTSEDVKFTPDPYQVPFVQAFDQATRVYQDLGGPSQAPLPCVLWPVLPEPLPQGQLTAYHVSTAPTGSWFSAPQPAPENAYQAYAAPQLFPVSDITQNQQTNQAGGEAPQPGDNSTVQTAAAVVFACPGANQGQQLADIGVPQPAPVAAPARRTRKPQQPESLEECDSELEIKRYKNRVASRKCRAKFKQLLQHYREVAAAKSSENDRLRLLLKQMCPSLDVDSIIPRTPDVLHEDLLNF
ZTA inh confirm: confirmation of Epstein-Barr virus ZTA DNA binding inhibitors | shares compounds with ZTA counter | 320 tested, 30% active | inhibition, % at 11.1 µM | Zta-ZRE DNA binding, fluorescence polarization;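 active means mean inhibition across triplicate runs above the hit threshold derived for the original primary screen, cut at about 33% in these data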
EBNA-1 counter: counter-screen for ZTA inhibitors: EBNA-1 DNA binding inhibition; 320 tested, under 10 active; fluorescence polarization; AID 2362; shares compounds with ZTA counter; inhibition, % at 14.8 µM; call rule not given here
aDG conf: alpha-DG glycosylation activation, confirmation; shares compounds with aDG glyco up; Pro5-aDG cells, IIH6 AlphaLISA; scaled to LARGE-overexpressing B10 cells as 100%; activation, % at 10 µM (by protocol); 600 tested, 17% active;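 active means activation of at least 7% in one or more replicates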;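 further: cells exposed to compound for two days before detection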
PG9 binder conf: confirmation of small molecules binding HIV-1 gp120 antibody PG9; 1,500 tested, 90% active; inhibition, % at 6.7 µM; shares compounds with PG9 Ab binder; TR-FRET PG9 antibody binding, biochemical; in the data active means inhibition above about 9%
PGV04 counter: counter-screen for PG9 binders: binding control antibody PGV04; shares compounds with PG9 Ab binder; TR-FRET PGV04 antibody-gp120 binding, biochemical; inhibition, % at 6.7 µM; 1,500 tested, 95% active; in the data active means inhibition above about 9.5%
Rev-erbA confirm: confirmation of modulators of human Rev-erb alpha DNA binding; shares compounds with NR1D1 modulator; Rev-erb alpha FITC-DNA binding, fluorescence polarization, 90 min; activation, % at 25 µM; 3,000 tested, 61% active; AID 1259319;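 active means activation at or above a set limit, or at least 3 SD above the negative control mean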
Each line names hits and unclear results; the compound was inactive in the other large screens (follow-up assays come after a bar, where shown). Compounds with a hit are over-represented: about 1.9% of the library has one in this group of screens.

C=C(C)C1CNC(C(=O)O)C1CC(=O)O (configuration not stated)	none (no result: EBNA-1 inh, aDG glyco up, p47phox inh, PG9 Ab binder, ZTA counter)
Cc1ccc2c(c1Cl)NC(C(=O)O)C1CC(Sc3ccccc3[N+](=O)[O-])C(Cl)C21 (configuration not stated)	none (no result: PG9 Ab binder, NR1D1 modulator)
C=CCn1c(O)c(C=Nc2ccc(N(CC)CC)cc2)c(=O)[nH]c1=O	ZTA counter 45.1 | ZTA inh confirm inactive | EBNA-1 counter inactive
CC(C)(C)C(=O)c1cn(CC(=O)NCc2ccco2)c2ccccc12	none
COc1ccc(CCn2c(O)c(C=Nc3ccc(NC(C)=O)cc3)c(=O)[nH]c2=O)cc1OC	ZTA counter 60.0 | ZTA inh confirm 47.5 | EBNA-1 counter 38.2
O=C(C(=O)N1CCOCC1)c1cn(CCCOc2ccccc2)c2ccccc12	none
O=[N+]([O-])C(Br)(CO)CO	none (no result: EBNA-1 inh, aDG glyco up, p47phox inh, PG9 Ab binder, ZTA counter)
CCN(CC)c1ccc(N=Cc2c(O)n(-c3ccc(Cl)cc3)c(=O)[nH]c2=O)cc1	none
CNc1ccc(C(=O)CC(O)CCC(C)C2OC(=O)CC(O)CC(=O)CC(O)CC(O)CC(O)CC(O)CC3(O)CC(O)C(C(=O)OC)C(CC(O[C@@H]4O[C@H](C)[C@@H](O)[C@H](N)[C@@H]4O)/C=C/C=C/C=C/C=C/C=C/C=C/C=C/C2C)O3)cc1 (some centres not stated)	none (no result: EBNA-1 inh, aDG glyco up, p47phox inh, PG9 Ab binder, ZTA counter)
CCCC(C)C1(CC)C(=O)N=C(S)NC1=O (configuration not stated)	none (no result: EBNA-1 inh, aDG glyco up, p47phox inh, PG9 Ab binder, ZTA counter)
CC(=O)c1cn(CCCOc2ccccc2)c2ccccc12	aDG glyco up 6.3 | aDG conf inactive
CCN(CC)c1ccc(N=Cc2c(O)n(-c3ccc(OC)cc3)c(=O)[nH]c2=O)cc1	ZTA counter 36.4 | ZTA inh confirm inactive | EBNA-1 counter inactive
CC(C)(C)CC(C)(C)c1ccc(O)cc1	none (no result: EBNA-1 inh, aDG glyco up, p47phox inh, PG9 Ab binder, ZTA counter)
Cn1ncnc2c(=O)n(C)c(=O)nc1-2	ZTA counter 59.0 (no result: p47phox inh, PG9 Ab binder, NR1D1 modulator) | ZTA inh confirm 72.0 | EBNA-1 counter inactive
COc1ccc(-n2c(=S)[nH]c3ccc(C)cc3c2=O)cc1	PG9 Ab binder 41.3, NR1D1 modulator 52.3 (no result: EBNA-1 inh, p47phox inh, ZTA counter) | PG9 binder conf 35.3 | PGV04 counter 39.0 | Rev-erbA confirm 18.6
O=C(Cn1cc(C(=O)c2ccccc2F)c2ccccc21)NCc1ccco1	PG9 Ab binder 17.3 | PG9 binder conf 14.8 | PGV04 counter 36.6
O=c1c(C=NCc2cccs2)c(O)n(C2CCCCC2)c(=O)n1C1CCCCC1	NR1D1 modulator 63.4 | Rev-erbA confirm inactive
COC(=O)Cn1cc(C=C2C(=O)N(C)C(=O)N(C)C2=O)c2ccccc21	PG9 Ab binder 24.2 (no result: aDG glyco up, p47phox inh) | PG9 binder conf 38.9 | PGV04 counter 53.1
C#C[C@]1(O)C=C[C@H]2[C@@H]3CCC4=CC(=O)CC[C@@H]4[C@H]3CC[C@@]21CC	none (no result: EBNA-1 inh, aDG glyco up, p47phox inh, PG9 Ab binder, ZTA counter)
Cc1ccnc(-n2c(C)nc3ccccc3c2=O)c1	aDG glyco up 7.8 | aDG conf 0.6
CCN(CC)C(=O)c1ccc2c(c1)C1C(Cl)C(Sc3ccccc3[N+](=O)[O-])CC1C(C(=O)O)N2 (configuration not stated)	p47phox inh 46.1, ZTA counter 54.5 (no result: PG9 Ab binder, NR1D1 modulator) | ZTA inh confirm 39.4 | EBNA-1 counter inactive
COP(=S)(OC)Oc1cc(Cl)c(Cl)cc1Cl	none (no result: EBNA-1 inh, aDG glyco up, p47phox inh, PG9 Ab binder, ZTA counter)
CN(Cc1ccccc1)Cc1ccccc1OC(=O)N(C)C	aDG glyco up 58.0 | aDG conf inactive

Compound activity as filed in PubChem.
